Results on 42 compounds are retold here after the supplement of paper PMC7858590.

Several values for one entry are separate records, joined by “and”; a condition that tells them apart may be missing. Equal entries are not always repeated. ± gives the standard deviation of the averaged measurements. Over roughly 3,800 compounds, “cell shape (eccentricity) Z-score vs DMSO control” has its median near 1.1; the lowest 2% begin near -4.7. Many of the other results were omitted from the sample, so the lowest values are more common in it than they were.

The assay has as its system human monocyte-derived macrophages (M0). As to the kind of experiment: cell shape (eccentricity) Z-score vs DMSO control; higher = more elongated, M2-like morphology. As to conditions: 20 µM; 24 h; macrophage state: M0 (M-CSF). Here is the method: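 Primary human monocyte-derived macrophages (M-CSF differentiated, pooled from 4 donors, 5000 cells/well in 384-well plates) were treated with each compound at 20 uM for 24 h, then fixed and stained with phalloidin/DAPI and imaged on an Opera Phenix (6 fields, about 1000 cells/well). Cell eccentricity was measured with CellProfiler, and a Z-score (t-test) was computed against 4 DMSO control wells in the same row. Negative values mean round (M1-like) cells and positive values mean elongated (M2-like) cells; the paper's hit cutoffs are Z <= -4 (M1) and Z >= 6 (M2). Scale: negative = round, M1-like.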
For `Nc1ccccc1NC(=O)c1ccc(CNC(=O)OCc2cccnc2)cc1`, the “cell shape (Z-score)” value is -10.6 ± 0.74. In the case of `O=C1c2ccccc2CCC1CNCCc1ccc(O)cc1` (configuration not stated), the “cell shape (Z-score)” value was 2.69. As for `O=C(CCCN1CCC(O)(c2ccc(Cl)cc2)CC1)c1ccc(F)cc1`, the figure is -2.24; as for `COc1cc2c(cc1-c1coc3c4c(ccc3c1=O)OC(C)(C)C=C4)OCO2`, -5.49. As for `Cc1ccc(/C(=C\CN2CCCC2)c2ccccn2)cc1`, the figure is 1.6. In the case of `COc1cc(O)c2c(c1)C(=O)c1cc(C)cc(O)c1C2=O` it was 2.65; in that of `CC1=C(CO)C(=O)OC([C@@H](C)[C@H]2CCC3C4CC=C5C[C@@H](O[C@@H]6O[C@H](CO)[C@@H](O)[C@H](O)[C@H]6O)C[C@H](O)[C@]5(C)C4CC[C@@]32C)C1` (some centres not stated), 1.5. As to `C=C1C(=O)O[C@H]2[C@H]1CC/C(C)=C/CC[C@@]1(C)O[C@@H]21`, the “cell shape (Z-score)” value worked out at -3.88.

With `c1ccc(COCCCc2cnc[nH]2)cc1`, the “cell shape (Z-score)” value is 2.2. As for `Cc1oc(=O)oc1CN1CCN(c2cc3c(cc2F)c(=O)c(C(=O)O)c2n3C(C)S2)CC1` (configuration not stated), the figure is -5.14; as for `Cc1cc(=O)oc2c(O)c(O)ccc12`, 1.41. As for `Cc1cc2nc3c(=O)[nH]c(=O)nc-3n(C)c2cc1C=O`, the figure is -7.12; as for `CC(=O)O[C@@H]1CC2C(C)(C)[C@H](O)CC[C@]2(C)C2CC[C@@]3(C)[C@H](c4ccoc4)OC(=O)C4OC43[C@@]21C` (some centres not stated), 2.33; as for `C/C(=C\Cc1c(O[C@@H]2O[C@H](CO)[C@@H](O)[C@H](O)[C@H]2O)ccc2ccc(=O)oc12)CO`, 0.962 ± 0.97. As for `O=C(O)CCCc1ccccc1`, the figure is 0.59; as for `CC(C)C12CC1C(C)(O[C@@H]1O[C@H](CO)[C@@H](O)[C@H](O)[C@H]1O)CC2=O` (some centres not stated), 1.52; as for `C/C(=C\CC[C@@H](C)[C@H]1CC[C@@]2(C)C3CC[C@H]4C(C)(C)[C@@H](OC5OC(CO)C(OC6OC(CO)C(O)C(O)C6O)C(O)C5O)CC[C@@]45C[C@@]35CC(O)[C@]12C)C(=O)O` (some centres not stated), 0.155. Regarding `CCCCCC1C(=O)O/C(=C\C(=O)O)C1=O` (configuration not stated), the “cell shape (Z-score)” value worked out at -1.15.

On to `CCOC(=O)C1=C(C)NC(C)=C(C(=O)OC)C1c1cccc([N+](=O)[O-])c1` (configuration not stated), for which the “cell shape (Z-score)” value was 1.64. In the case of `C/C=C/C=C/C(=O)c1cc(C)c(O)c(C)c1O` it was 1.03; in that of `COCc1c(C(C)C)nc(C(C)C)c(/C=C/[C@@H](O)C[C@@H](O)CC(=O)O)c1-c1ccc(F)cc1`, 10.1 ± 0.39. As for `COc1cc(/C=C/C(=O)O[C@H]2CC[C@]34CC35CC[C@]3(C)[C@@H](C(C)CCC=C(C)C)CC[C@@]3(C)C5CCC4C2(C)C)ccc1O` (some centres not stated), the figure is -1.25; as for `CCCCc1ccc2[nH]c(NC(=O)OC)nc2c1`, -5.71 and -2.34. In the case of `CC(=O)O[C@@H]1[C@@H](O)[C@H](C)O[C@@H](O[C@H]2[C@@H]3C=CO[C@@H](O[C@@H]4O[C@H](CO)[C@@H](O)[C@H](O)[C@H]4O)[C@@H]3[C@@]3(CO)O[C@@H]23)[C@@H]1OC(=O)/C=C/c1ccc(O)cc1` it was -0.936 ± 2.8; in that of `COc1cc(C)c2c(=O)cc(-c3ccccc3)oc2c1`, 1.41; in that of `COc1c2c(cc3occ(-c4ccc5c(c4)OCO5)c(=O)c13)OC(C)(C)C=C2`, 1.71. Turning to `CC(=O)OCC(Cc1ccccc1)NC(=O)C(Cc1ccccc1)NC(=O)c1ccccc1` (configuration not stated), the “cell shape (Z-score)” value was 0.368. In the case of `COc1ccc(-c2oc3c(CC=C(C)C)c(O[C@@H]4O[C@H](CO)[C@@H](O)[C@H](O)[C@H]4O)cc(O)c3c(=O)c2O[C@@H]2O[C@@H](C)[C@H](O)[C@@H](O)[C@H]2O)cc1` it was -2.65; in that of `COc1cc2c(c(O)c1OC)C(=O)CC(c1ccc(O)cc1)O2` (configuration not stated), 0.892; in that of `CNCCC(Oc1ccc(C(F)(F)F)cc1)c1ccccc1` (configuration not stated), -4.88.

Consider `CC1(C)CC[C@]2(C(=O)O[C@@H]3O[C@H](CO)[C@@H](O)[C@H](O)[C@H]3O)CC[C@]3(C)C(=CCC4[C@@]5(C)C[C@H](O)[C@H](O[C@@H]6O[C@H](C(=O)O)[C@@H](O)[C@H](O)[C@H]6O)[C@@](C)(CO)C5CC[C@]43C)C2C1` (some centres not stated), for which the “cell shape (Z-score)” value amounted to 0.273. As for `C[C@@H]1O[C@@H](O[C@@H]2[C@@H](O)[C@H](OC(=O)[C@]34CCC(C)(C)CC3C3=CCC5[C@@]6(C)CC[C@H](OC7OC(CO)C(OC8OCC(O)C(O)C8O)C(O)C7O)C(C)(C)C6CC[C@@]5(C)[C@]3(C)CC4O)O[C@H]2CO)[C@H](O)[C@H](O)[C@H]1O[C@H]1OC[C@](O)(CO)[C@H]1O` (some centres not stated), the figure is -11.6; as for `CC1(C)CC[C@@]2(C(=O)O[C@@H]3O[C@H](CO)[C@@H](O)[C@H](O)[C@H]3O)C(C1)C1=CCC3[C@@]4(C)CC[C@@H](O[C@@H]5O[C@H](CO)[C@@H](O)[C@H](O)[C@H]5O[C@@H]5O[C@H](CO)[C@@H](O)[C@H](O)[C@H]5O)C(C)(C)C4CC[C@@]3(C)[C@]1(C)C[C@H]2O` (some centres not stated), 0.124 ± 0.97; as for `C=C1[C@@H](C2=CC(=O)OC2)CC[C@@]2(O)[C@@H]1CC1[C@H]2CC[C@@H]2C[C@@H](O[C@H]3O[C@@H](C)[C@@H](O[C@@H]4O[C@H](CO[C@@H]5O[C@H](CO)[C@@H](O)[C@H](O)[C@H]5O)[C@@H](O)[C@H](O)[C@H]4O)[C@H](OC)[C@H]3O)CC[C@]12C` (some centres not stated), -4.99. As to `COc1ccc(/C=C/C(=O)c2cc(O)ccc2O)cc1`, the “cell shape (Z-score)” value worked out at 2.34. As for `C=C1C(=O)O[C@@H]2/C=C(\C)CC/C=C(\C)CC[C@@H]12`, the figure is -1.08; as for `COC1CC(O[C@H]2CC[C@]3(C)C4CC[C@@]5(C)C(=O)[C@]4(CC[C@@H]3C2)CC[C@@H]5C2=CC(=O)OC2)OC(C)C1OC1OC(COC2OC(CO)C(O)C(O)C2O)C(O)C(O)C1O` (some centres not stated), 0.241. `C[C@@H]1O[C@@H](O[C@@H]2[C@@H](O)[C@H](O[C@@H]3[C@@H](O)[C@@H](O)[C@H](O[C@H]4[C@H](OC(=O)[C@]56CCC(C)(C)C[C@H]5C5=CCC7[C@@]8(C)C[C@H](O)[C@H](O[C@@H]9O[C@H](C(=O)O)[C@@H](O)[C@H](O)[C@H]9O)[C@@](C)(CO)C8[C@H](O)C[C@@]7(C)[C@]5(C)C[C@H]6O)O[C@@H](CO)[C@@H]4O)O[C@H]3C)OC[C@H]2O)[C@H](O)[C@H](O)[C@H]1O` (some centres not stated): the “cell shape (Z-score)” value was -6.05. As for `CO[C@@H]1CC(OC2CCC3(C)C(CCC45CCC(C6=CC(=O)OC6)C(C)(CCC43)C5=O)C2)O[C@H](C)[C@@H]1O[C@@H]1O[C@H](CO[C@@H]2O[C@H](CO)[C@@H](O)[C@H](O)[C@H]2O)[C@@H](O)[C@H](O)[C@H]1O` (some centres not stated), the figure is 1.71.

For the compound `CN1CCN(CCOc2cc(OC3CCOCC3)c3c(Nc4c(Cl)ccc5c4OCO5)ncnc3c2)CC1`, the “cell shape (Z-score)” value was 5.59.

On to `CCOC(=O)N[C@@H]1CC[C@@H]2[C@@H](C1)C[C@H]1C(=O)O[C@H](C)[C@H]1[C@H]2/C=C/c1ccc(-c2cccc(F)c2)cn1`, for which the “cell shape (Z-score)” value came out at 5.12. With `CC(=O)NC(C(=O)O[C@H]1CCC(C)(C)[C@@H]2CC=C3C(=O)OCC3(O)[C@@]12C)C(C)C` (some centres not stated), the “cell shape (Z-score)” value was determined as 0.522 ± 0.68.
